Experimental data as given in the supplement of paper PMC10849652.
Of roughly 7,900 targets only a part is listed; those with a hit were picked by preference. About 0.6% of all pairs of compound and target were hits. A number with no mark means an inactive call.

Legend:
Assay in all cases: log2 fold change, soluble protein after heating vs DMSO (PISA); higher = thermal stabilisation; K562 cells, 10 uM, 30 min; active = over 0.2 and 3.5 SD of the protein, either way, in both replicates (recomputed)
[1] = compound: CC1=C(C=C(C=C1)NC(=O)C2=CC(=CC=C2)C(C)(C)C#N)NC3=CC4=C(C=C3)N=CN(C4=O)C
Procedure, shortened: (§1)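 For each measurement, 10 μM compound was applied for 30 min to K562 cells at 2×10^6 cells/mL. Aliquots were heated for 3 min across 48°C-58°C, pooled, and extracted in PBS with 0.5% NP-40 at 4°C; the supernatant after 21,000xg for 90 min was soluble protein. This was quantified by TMTpro 16plex LC-MS/MS with channel sums equalised, and thermal stability was reported relative to control samples from duplicates, on a log2 fold-change scale.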

[2] = compound: CC1=C(C=C(C=C1)NC(=O)C2=CC(=CC=C2)N(C)C)NC(=O)C3=CC=C(C=C3)O
Procedure, shortened: as §1

[3] = compound: CC1=CC=C(C=C1)SC2=C3C=C(SC3=CN=C2)C(=O)N
Procedure, shortened: as §1

[4] = compound: CC1=NC(=CC=C1)C2=C(N=C(N2)C(C)(C)C)C3=CC4=NC=CN=C4C=C3
Procedure, shortened: as §1

[5] = compound: CCCCN(Cc1ccc(C(=O)NO)cc1)C(=O)Nc1ccccc1 [Nexturastat A]
Procedure, shortened: as §1

[6] = compound: CCCS(=O)(=O)Nc1ccc(F)c(C(=O)c2c[nH]c3ncc(-c4ccc(Cl)cc4)cc23)c1F [vemurafenib]
Procedure, shortened: as §1

[7] = compound: CCCS(=O)(=O)Nc1ccc(F)c(C(=O)c2c[nH]c3ncc(Cl)cc23)c1F
Procedure, shortened: as §1

[8] = compound: CCCc1cc(C)[nH]c(=O)c1CNC(=O)c1cc(-c2ccnc(N3CCN(C)CC3)c2)cc2c1cnn2C(C)C
Procedure, shortened: as §1

[9] = compound: CCN(CC)Cc1ccc2cc(COC(=O)Nc3ccc(C(=O)NO)cc3)ccc2c1 [givinostat]
Procedure, shortened: as §1

[10] = compound: CCN(CCCOc1ccc2c(Nc3cc(CC(=O)Nc4cccc(F)c4)[nH]n3)ncnc2c1)CCOP(=O)(O)O [barasertib]
Procedure, shortened: as §1

[11] = compound: CC[C@@H]1C(=O)N(C)c2cnc(Nc3ccc(C(=O)NC4CCN(C)CC4)cc3OC)nc2N1C1CCCC1
Procedure, shortened: as §1

[12] = compound: CC[C@@H]1C(=O)N(C)c2cnc(Nc3ccc(C(=O)N[C@H]4CC[C@H](N5CCN(CC6CC6)CC5)CC4)cc3OC)nc2N1C(C)C [volasertib]
Procedure, shortened: as §1

[13] = compound: CC[C@H](C)N1C=C(C2=C(C=C(C=C21)C3=CN=C(C=C3)N4CCNCC4)C(=O)NCC5=C(C=C(NC5=O)C)C)C
Procedure, shortened: as §1

[14] = compound: CC[C@H](C)[C@@H](C(=O)N[C@@H]([C@@H](C)O)C(=O)N[C@@H](CC(C)C)C(=O)[C@]1(CO1)C)NC(=O)[C@H]([C@@H](C)CC)N(C)C(=O)C [epoxomicin]
Procedure, shortened: as §1

[15] = compound: CCn1c(C(=O)N(C2CC2)C2CC2)cc2c3c(ncn3C)c(Nc3cc(C)n(C)n3)nc21
Procedure, shortened: as §1

[16] = compound: CCn1cc(-c2ccnc3[nH]c(-c4cccc(CN(C)C)c4)cc23)c(-c2ccc(NC(=O)N(C)C)cc2)n1
Procedure, shortened: as §1

[17] = compound: CN(C)CC(=O)Nc1ccc2[nH]c(=O)c3ccccc3c2c1
Procedure, shortened: as §1

[18] = compound: CN(CCOC1=CC=C(C=C1)C[C@H]2C(=O)NC(=O)S2)C3=CC=CC=N3 (racemic) [rosiglitazone]
Procedure, shortened: as §1

[19] = compound: CN1C2=C(C3=C1C(=O)N(N=C3)CC4=CC(=CC=C4)N)SC(=C2)S(=O)C
Procedure, shortened: as §1

[20] = compound: CN1CCC(CNc2ccc3ncc(-c4cccc(OC(F)(F)F)c4)n3n2)CC1
Procedure, shortened: as §1

Chain of UniProt Q08945 (Q08945 whole entry, looked up): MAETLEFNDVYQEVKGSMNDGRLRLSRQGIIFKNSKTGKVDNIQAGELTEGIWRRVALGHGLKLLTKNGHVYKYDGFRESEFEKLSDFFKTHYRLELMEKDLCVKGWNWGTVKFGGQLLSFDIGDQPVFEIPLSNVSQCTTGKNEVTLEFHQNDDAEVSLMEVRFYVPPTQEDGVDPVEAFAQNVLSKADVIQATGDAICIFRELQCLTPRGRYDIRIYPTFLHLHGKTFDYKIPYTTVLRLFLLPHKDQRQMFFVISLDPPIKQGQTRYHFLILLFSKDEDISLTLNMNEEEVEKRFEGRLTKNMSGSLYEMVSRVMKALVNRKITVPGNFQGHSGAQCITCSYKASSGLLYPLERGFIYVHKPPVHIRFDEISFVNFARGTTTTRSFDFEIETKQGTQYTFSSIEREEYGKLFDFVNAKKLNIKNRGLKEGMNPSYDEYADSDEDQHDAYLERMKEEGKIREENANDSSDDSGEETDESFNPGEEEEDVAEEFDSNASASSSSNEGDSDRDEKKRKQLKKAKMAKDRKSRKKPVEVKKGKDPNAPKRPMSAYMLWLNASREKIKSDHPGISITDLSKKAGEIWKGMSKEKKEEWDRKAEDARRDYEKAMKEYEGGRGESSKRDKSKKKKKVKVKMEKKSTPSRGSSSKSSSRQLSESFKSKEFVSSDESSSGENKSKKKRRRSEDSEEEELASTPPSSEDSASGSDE
Chain of UniProt P51687 (P51687 whole entry, looked up): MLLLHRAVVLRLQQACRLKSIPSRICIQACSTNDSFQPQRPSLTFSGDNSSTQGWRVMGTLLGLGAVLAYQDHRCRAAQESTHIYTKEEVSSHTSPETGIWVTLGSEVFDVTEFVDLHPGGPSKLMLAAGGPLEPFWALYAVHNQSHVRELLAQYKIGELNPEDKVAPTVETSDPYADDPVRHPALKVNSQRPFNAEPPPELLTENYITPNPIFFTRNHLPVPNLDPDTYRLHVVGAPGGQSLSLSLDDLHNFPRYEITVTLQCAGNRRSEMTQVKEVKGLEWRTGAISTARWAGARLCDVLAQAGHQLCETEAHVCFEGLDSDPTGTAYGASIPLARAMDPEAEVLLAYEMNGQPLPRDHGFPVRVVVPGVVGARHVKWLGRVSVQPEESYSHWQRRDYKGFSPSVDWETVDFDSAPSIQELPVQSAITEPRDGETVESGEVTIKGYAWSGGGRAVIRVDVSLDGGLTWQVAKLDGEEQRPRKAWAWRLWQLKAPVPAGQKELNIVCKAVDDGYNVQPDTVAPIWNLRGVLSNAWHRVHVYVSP
Chain of UniProt Q9UHD2 (Q9UHD2 whole entry, looked up): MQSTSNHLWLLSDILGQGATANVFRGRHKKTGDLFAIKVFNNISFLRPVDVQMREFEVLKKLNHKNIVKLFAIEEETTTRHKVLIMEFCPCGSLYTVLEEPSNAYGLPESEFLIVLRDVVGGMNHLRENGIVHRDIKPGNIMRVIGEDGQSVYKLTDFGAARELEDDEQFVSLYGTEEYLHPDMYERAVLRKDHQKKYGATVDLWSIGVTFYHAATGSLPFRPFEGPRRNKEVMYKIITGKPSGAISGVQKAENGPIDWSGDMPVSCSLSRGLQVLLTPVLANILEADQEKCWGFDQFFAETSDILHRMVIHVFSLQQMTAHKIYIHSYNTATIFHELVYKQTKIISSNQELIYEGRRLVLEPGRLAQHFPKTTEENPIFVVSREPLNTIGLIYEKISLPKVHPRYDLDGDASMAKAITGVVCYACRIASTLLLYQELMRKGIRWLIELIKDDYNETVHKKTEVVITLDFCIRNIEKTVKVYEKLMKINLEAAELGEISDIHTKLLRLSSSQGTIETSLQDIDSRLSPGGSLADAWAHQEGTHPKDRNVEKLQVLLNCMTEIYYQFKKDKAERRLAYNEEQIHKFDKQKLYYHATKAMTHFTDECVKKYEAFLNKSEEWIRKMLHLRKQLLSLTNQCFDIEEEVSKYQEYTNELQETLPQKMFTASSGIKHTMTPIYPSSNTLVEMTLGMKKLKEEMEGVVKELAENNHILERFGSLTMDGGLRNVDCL
Chain of UniProt Q96BW9 (Q96BW9 whole entry, looked up): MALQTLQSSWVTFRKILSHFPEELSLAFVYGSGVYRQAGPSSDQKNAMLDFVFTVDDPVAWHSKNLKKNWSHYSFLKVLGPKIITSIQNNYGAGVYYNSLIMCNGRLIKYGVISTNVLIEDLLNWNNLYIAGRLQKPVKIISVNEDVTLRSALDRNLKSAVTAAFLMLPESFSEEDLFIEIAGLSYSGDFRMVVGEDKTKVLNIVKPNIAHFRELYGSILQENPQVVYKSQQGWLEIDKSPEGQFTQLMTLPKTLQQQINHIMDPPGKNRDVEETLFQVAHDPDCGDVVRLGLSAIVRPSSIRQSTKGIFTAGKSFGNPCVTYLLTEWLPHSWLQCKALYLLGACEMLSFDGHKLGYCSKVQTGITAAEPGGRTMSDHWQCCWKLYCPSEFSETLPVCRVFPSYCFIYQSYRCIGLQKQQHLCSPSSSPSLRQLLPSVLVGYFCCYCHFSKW
Chain of UniProt O14975 (O14975 whole entry, looked up): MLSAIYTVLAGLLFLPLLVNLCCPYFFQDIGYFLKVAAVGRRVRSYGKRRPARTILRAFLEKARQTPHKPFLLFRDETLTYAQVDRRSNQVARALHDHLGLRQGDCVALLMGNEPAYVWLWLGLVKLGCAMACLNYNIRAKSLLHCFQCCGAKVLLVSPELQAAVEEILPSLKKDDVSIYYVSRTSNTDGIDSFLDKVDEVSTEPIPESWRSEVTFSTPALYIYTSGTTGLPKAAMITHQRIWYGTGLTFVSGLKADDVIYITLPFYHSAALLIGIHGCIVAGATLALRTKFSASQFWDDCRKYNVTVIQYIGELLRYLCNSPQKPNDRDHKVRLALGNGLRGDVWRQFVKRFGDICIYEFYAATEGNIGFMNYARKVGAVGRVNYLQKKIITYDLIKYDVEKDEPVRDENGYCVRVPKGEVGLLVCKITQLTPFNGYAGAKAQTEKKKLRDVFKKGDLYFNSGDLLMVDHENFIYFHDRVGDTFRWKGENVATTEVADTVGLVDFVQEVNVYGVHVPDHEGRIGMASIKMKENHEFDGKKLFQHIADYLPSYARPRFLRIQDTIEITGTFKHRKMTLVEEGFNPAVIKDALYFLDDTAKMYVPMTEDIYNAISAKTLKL
Chain of UniProt Q8N0X7 (Q8N0X7 whole entry, looked up): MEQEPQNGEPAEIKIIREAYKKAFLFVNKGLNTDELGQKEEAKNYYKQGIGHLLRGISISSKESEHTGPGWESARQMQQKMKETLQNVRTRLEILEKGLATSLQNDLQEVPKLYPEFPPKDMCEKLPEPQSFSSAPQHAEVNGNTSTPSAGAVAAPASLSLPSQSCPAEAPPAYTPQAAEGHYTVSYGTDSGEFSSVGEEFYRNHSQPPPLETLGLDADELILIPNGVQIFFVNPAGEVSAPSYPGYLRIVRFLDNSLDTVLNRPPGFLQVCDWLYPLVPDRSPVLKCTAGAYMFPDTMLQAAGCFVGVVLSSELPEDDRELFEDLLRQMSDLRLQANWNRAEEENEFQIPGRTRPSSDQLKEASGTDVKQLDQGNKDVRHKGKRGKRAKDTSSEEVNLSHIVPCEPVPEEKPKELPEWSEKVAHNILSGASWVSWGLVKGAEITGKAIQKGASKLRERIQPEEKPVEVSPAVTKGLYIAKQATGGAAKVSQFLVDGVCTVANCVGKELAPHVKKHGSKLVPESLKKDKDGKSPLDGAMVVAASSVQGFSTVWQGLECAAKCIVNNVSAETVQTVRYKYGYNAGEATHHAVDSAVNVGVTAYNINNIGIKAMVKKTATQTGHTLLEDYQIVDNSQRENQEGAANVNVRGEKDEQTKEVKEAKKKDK
Chain of UniProt Q15833 (Q15833 whole entry, looked up): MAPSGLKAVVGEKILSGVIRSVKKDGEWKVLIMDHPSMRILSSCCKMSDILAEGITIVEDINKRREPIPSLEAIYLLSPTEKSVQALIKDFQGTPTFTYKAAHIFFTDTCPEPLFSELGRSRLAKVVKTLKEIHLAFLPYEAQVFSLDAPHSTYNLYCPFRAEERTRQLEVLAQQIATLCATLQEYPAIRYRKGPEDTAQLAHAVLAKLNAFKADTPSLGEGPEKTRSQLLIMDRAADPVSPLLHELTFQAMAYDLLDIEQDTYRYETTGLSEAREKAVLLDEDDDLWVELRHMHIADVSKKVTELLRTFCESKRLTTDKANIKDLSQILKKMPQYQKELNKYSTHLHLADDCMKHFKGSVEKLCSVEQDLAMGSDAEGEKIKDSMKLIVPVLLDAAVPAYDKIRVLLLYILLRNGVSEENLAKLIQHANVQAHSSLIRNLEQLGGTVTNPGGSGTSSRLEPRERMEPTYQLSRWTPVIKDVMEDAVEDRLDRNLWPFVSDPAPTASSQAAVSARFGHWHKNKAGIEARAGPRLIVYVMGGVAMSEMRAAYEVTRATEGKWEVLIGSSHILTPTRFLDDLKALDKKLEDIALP
Chain of UniProt O95926 (O95926 whole entry, looked up): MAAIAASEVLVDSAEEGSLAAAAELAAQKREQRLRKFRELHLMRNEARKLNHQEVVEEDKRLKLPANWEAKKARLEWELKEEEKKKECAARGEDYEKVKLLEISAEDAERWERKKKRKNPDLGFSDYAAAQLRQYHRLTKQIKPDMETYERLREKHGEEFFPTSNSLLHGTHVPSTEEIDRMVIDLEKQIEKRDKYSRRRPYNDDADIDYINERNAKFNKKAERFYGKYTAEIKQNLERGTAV

| Target | log2 fold change [1] | log2 fold change [2] | log2 fold change [3] | log2 fold change [4] | log2 fold change [5] | log2 fold change [6] | log2 fold change [7] | log2 fold change [8] | log2 fold change [9] | log2 fold change [10] | log2 fold change [11] | log2 fold change [12] | log2 fold change [13] | log2 fold change [14] | log2 fold change [15] | log2 fold change [16] | log2 fold change [17] | log2 fold change [18] | log2 fold change [19] | log2 fold change [20] |
| --- | --- | --- | --- | --- | --- | --- | --- | --- | --- | --- | --- | --- | --- | --- | --- | --- | --- | --- | --- | --- |
| SSRP1 (UniProt Q08945) | -0.072 | -0.049 | 0.018 | 0.091 | -0.069 | 0.051 | 0.062 | 0.015 | 0.033 | 0.059 | -0.121 | -0.412 (active) | 0.052 | 0.02 | -0.073 | 0.007 | 0.01 | 0.052 | -0.003 | -0.067 |
| TAMM41 isoform 3 (UniProt Q96BW9) | -0.021 | -0.013 | 0.049 | 0.056 | -0.084 | -0.006 | 0.04 | -0.062 | 0.036 | 0.046 | -0.209 | -0.312 (active) | -0.004 | 0.02 | -0.02 | 0.022 | 0.013 | 0.005 | -0.052 | -0.362 (active) |
| SYF2 (UniProt O95926) | 0.03 | 0.049 | -0.063 | -0.133 | -0.015 | -0.071 | -0.134 | -0.008 | 0.031 | -0.083 | 0.196 | 0.174 | -0.096 | 0.129 | -0.01 | 0.068 | -0.044 | -0.017 | 0.039 | 0.187 |
| SLC27A2 (UniProt O14975) | 0.099 | -0.042 | -0.032 | -0.032 | -0.013 | 0.029 | 0.073 | 0.008 | -0.004 | 0 | -0.094 | -0.408 (active) | 0 | -0.05 | 0.277 (active) | -0.064 | 0.016 | -0.032 | -0.092 | 0.313 (active) |
| SPART (UniProt Q8N0X7) | 0.007 | -0.027 | 0.055 | -0.014 | 0.005 | -0.046 | 0.088 | -0.025 | 0.001 | 0.037 | -0.031 | -0.224 (active) | -0.005 | -0.123 | -0.015 | 0.014 | 0.069 | 0.04 | -0.035 | -0.052 |
| TBK1 (UniProt Q9UHD2) | -0.018 | -0.03 | 0.019 | -0.007 | 0.163 | -0.012 | 0.089 | 0.083 | 0.065 | 0.028 | -0.093 | -0.232 | 0.055 | 0.019 | 0.002 | 0.023 | -0.033 | 0.076 | 0.172 | -0.152 |
| STXBP2 isoform 3 (UniProt Q15833) | 0 | -0.042 | 0.036 | -0.017 | 0.128 | 0.155 | 0.032 | 0.063 | 0.125 | 0.068 | -0.015 | -0.217 | 0.138 | -0.006 | -0.083 | -0.025 | 0.02 | 0.096 | 0.116 | -0.072 |
| SUOX (UniProt P51687) | -0.012 | -0.002 | -0.007 | -0.334 (active) | -0.021 | -0.046 | -0.051 | 0.023 | -0.033 | 0.007 | 0.003 | -0.04 | -0.02 | 0.013 | 0.026 | 0 | 0.005 | 0.012 | -0.07 | -0.31 (active) |
| SYMPK (UniProt Q92797) | 0.042 | -0.004 | 0.05 | 0.005 | -0.103 | 0.119 | 0.212 | 0.051 | 0.145 | 0.042 | -0.341 | -0.5 (active) | -0.289 | 0.073 | -0.036 | -0.026 | 0.123 | 0.13 | 0.076 | -0.141 |
